Screens as filed in PubChem BioAssay.
This is one part of a sample in which hits are shown more often than they occur.
IkB signaling: IkB pathway inhibition in ABC-DLBCL cells; ABC-DLBCL IkBa-CBG/CBR dual luciferase ratio, 4 h; response scale: scaled: untreated 0%, proteasome inhibitor 100%; Potency, µM (highest dose often 57.1 µM), inactives show top-dose IkBa stabilization activation; hit rate 0.04% among 110,000; AID 445; active means well fitted curve in the direction sought with a large enough effect in the signal ratio, not every such curve was filed as active; inconclusive means small, poorly fitted or top-dose-only effect, or a change in a side signal; the % refers to the signal ratio;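 further: potency means the concentration at half of the fitted maximal effect; the direction sought is a rising ratio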
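In this assay, an IκBα–CBG68 fusion accumulates when IKK-driven degradation is blocked; native CBR normalizes for cell number. OCI-Ly3 cells were treated 4 h with compound and doxycycline, then green and red light read after Chroma-Glo addition.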
ERK AVP block: blocks ERK signaling stimulated by vasopressin. HEK293-V1b, vasopressin-stimulated pERK AlphaScreen. Potency, µM (series often up to 57.5 µM), without a hit: at the top dose activity, negative = inhibition, usual class: inhibitors. hit rate 0.99% among 72,000; further: potency means the concentration at half of the fitted maximal effect; on the % scale 0 is the no-effect control and ±100 the full control effect; nearly all actives have a fitted effect of over 55% in size
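HEK293 cells stably expressing V1b receptor, seeded overnight in 1% FBS, were treated with compounds for 30 min at 37C, then stimulated 5 min with 25 nM vasopressin; phospho-ERK read by AlphaScreen SureFire after lysis.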
HBB splice mod: modulators of hemoglobin beta chain splicing | hit rate 0.06% among 65,000 | AID 925 | Potency, µM (series often up to 46.1 µM), inactives show top-dose activation, hits mostly activators | HBB splicing reporter cell assay, activation; EGFP reporter with mutant IVS2-654 intron; response scale: normalised to 500 nM splice-correcting PNA; further: potency means the concentration at half of the fitted maximal effect; 0% is about no effect
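HeLa cells stably expressing EGFP interrupted by mutant beta-globin intron 2 (IVS2-654), 500/well in 2% FCS. Treated with compound for 2 days at 37C. Splicing correction scored as total well GFP intensity (488 nm excitation, 500-520 nm emission); 500 nM antisense PNA served as control.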
Epigenetic mod: derepresses silenced GFP locus in mouse C127i cells. mouse C127i GFP locus derepression, cytometry, 30 h. Potency, µM (top dose mostly 46.1 µM), for the others: at the highest dose GFP derepression (activation). hit rate 0.09% among 68,000. AID 597; further: % of control where 0% means no effect
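Locus derepression in mouse mammary C127i cells whose integrated CMV-GFP reporter is normally silent; GFP expression after 30 h compound treatment was quantified by counting fluorescent cells.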
CRE-bla Fsk: alters forskolin-stimulated CRE reporter signaling in CHO cells | CHO CRE-bla reporter (cAMP response element driving beta-lactamase), forskolin EC10, beta-lactamase ratio | Potency, µM (series often up to 38.2 µM), for inactives: at the top dose activity change, negative = inhibition, hits mostly activators | hit rate 2.5% among 71,000 | AID 662; active means well fitted activation curve with a large enough effect in the signal ratio, with a control signal flat, not every such curve was filed as active; inconclusive means small, poorly fitted or top-dose-only effect, or effect the other way, or a change in a side signal; the % refers to the signal ratio; further: potency means the concentration at half of the fitted maximal effect; % of control where 0% means no effect
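qHTS titration format; CRE-bla CHO reporter; stimulus EC10 NKH 477, a water-soluble forskolin. Read: CCF4 460/530 nm ratio. Potency expressed as AC50 for activators or inhibitors.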
Starred values were filed as active, the others as inactive; ? = inconclusive; nt = no result shown; ! = a repeat was not active; [ ] = another dose, or the depositor's remark. Unless noted, the call rests on the fitted dose curve; in most records, active means well fitted curve in the direction sought with a large enough effect; inconclusive means small, poorly fitted or top-dose-only effect, or another doubt; inactive means no such curve, though single readings can be large; an effect the other way counts as inactive or inconclusive.

SMILES | IkB signaling | ERK AVP block | HBB splice mod | Epigenetic mod | CRE-bla Fsk
C=CCNC(=O)c1sc(=S)n(-c2ccc(C(=O)OCC)cc2)c1N | -2% | 24% | 0% | 0% | -15%
CCOc1cc(C2C(C#N)=C(N)Oc3n[nH]c(-c4ccccc4)c32)ccc1O (configuration not stated) | -2% | 16µM* | -2% | -1% | ?
CCc1nc(SCC(=O)Nc2cc(C)on2)c2c(C)c(C)sc2n1 | -1% | -4% | 0%[57.5 µM] | 0% | 2.5µM*
C[C@H](NC(=O)/C(C#N)=C/c1ccc(O)c(O)c1)c1ccccc1 | ? | 10µM* | 1% | 0% | ?
CN(C)c1ncc2nc(-c3ccccc3)c(=O)n(C)c2n1 | -3%[11.4 µM] | 44% | -2% | 0%[9.22 µM] | ?
N#Cc1cc2c(=O)n3ccccc3nc2n(CCCN2CCOCC2)c1=O | -2% | -25% | 4%[57.5 µM] | 0% | 10µM*
C/C(Cl)=C/Cn1c(SC(C)C)nc2c1c(=O)[nH]c(=O)n2C | -1% | 16µM* | 0% | -2% | 7.9µM*
CN(C)c1nc(N)nc(Cn2ccnc2)n1 | -6% | -21% | 0% | -3% | 6.3µM*
Cc1ccccc1C(=O)OCn1nnc2ccccc2c1=O | 1% | nt | 1% | nt | 13µM*
CCOc1ccc(C2C(C#N)=C(N)SC(N)=C2C#N)cc1OCC | 1% | 2% | nt | -2% | 7.9µM*
CCOC(=O)c1c(NC(=O)CN2CCCCC2)sc2c1CCCC2O (configuration not stated) | ? | -9% | 0% | nt | 10µM*
O=C1NC(c2ccco2)Nc2sc3c(c21)CCN(Cc1ccccc1)C3 (configuration not stated) | 4% | -8% | 9% | nt | 3.2µM*
O=C(CSc1nc(Nc2ccccc2)nc(N2CCOCC2)n1)N1CCc2ccccc21 | -3% | -13% | 2% | -2% | 4µM*
CN(C)S(=O)(=O)N1CCN(CC(O)COc2ccc(C(=O)c3ccccc3)cc2)CC1 (configuration not stated) | 4% | 32µM* | -2% | 0% | -11%
N#Cc1cccc(-c2nccc(NCc3ccccc3)n2)c1 | -1%[11.4 µM] | -5% | -1% | -1%[9.22 µM] | ?
CCn1cc(C(=O)OCC(=O)OC2CC(C)CCC2C(C)C)c(=O)c2ccc(C)nc21 (configuration not stated) | ? | 25µM* | 0% | -1% | ?
CCOC(=O)N1CCC(NC(=O)c2cc3c(-c4ccc(OC)c(OC)c4)nn(C)c3s2)CC1 | -2% | 9% | 0% | 2% | ?
COC(=O)NC(/C(C(=O)OC)=C(\C)NCc1ccccc1)c1ccco1 (configuration not stated) | nt | 2%[11.5 µM] | 0%[9.22 µM] | nt | nt
CCC(CC)COC(=O)C(C#N)c1nc2ccccc2nc1N1CCOCC1 (configuration not stated) | 1% | -21% | -3%[57.5 µM] | 2% | 2µM*
CN(CCNC(=O)c1cc2c(=O)n(C)c3ccccc3c2n1C)Cc1ccccc1 | 2% | 8% | -1% | nt | ?
CC(=O)NCCNc1nc(-c2ccc(N(C)C)cc2)nc2ccccc12 | -7%[11.4 µM] | -24% | ? | -3%[9.22 µM] | ?
CC1=C(c2ccc(C(C)C)cc2)S(=O)(=O)NC1=NCc1ccccc1C | -2% | nt | nt | nt | nt
COc1ccc(S(=O)(=O)N(Cc2nc(-c3ccc(Cl)cc3)no2)C2CCCCC2)cc1 | -2% | nt | nt | nt | nt
CC(C)CCn1c(SCC(=O)c2ccccc2)nc2c1c(=O)[nH]c(=O)n2C | 0% | -21% | 0%[57.5 µM] | -2% | ?
CCc1ccc(NC(=O)CN(C)S(=O)(=O)c2ccc3c(c2)c(=O)n(C)c(=O)n3C)cc1 | -2% | nt | nt | nt | nt
SMILES | IkB signaling | ERK AVP block | HBB splice mod | Epigenetic mod | CRE-bla Fsk
Cc1cnc2c(c1SCC(=O)N(C)c1ccccc1)c(=O)n(C)c(=O)n2C | 2% | nt | nt | nt | nt
COC(=O)C1=CN(C(C)C)C=C(C(=O)OC)C1c1cccc(OC)c1 | 1% | 74% | -4% | 2% | 13µM*
Cc1cc(NC(=O)CSc2nc3c([nH]c4ccccc43)c(=O)n2-c2ccccc2)no1 | -2% | nt | nt | nt | nt
CN1CCN(c2nc(-c3ccoc3)nc3ccccc23)CC1 | -1%[11.4 µM] | ? | 0% | -3%[9.22 µM] | ?
CS(=O)(=O)Nc1cccc(-c2nc(NCc3ccccc3)c3ccccc3n2)c1 | -6%[11.4 µM] | -28% | -1% | -3%[9.22 µM] | ?
CCOC(=O)Cn1c(C)nc2ccccc21 | -2% | 7% | -2% | 0% | 3%
COc1cccc2sc(Nc3nnc(-c4ccccc4Cl)o3)nc12 | ? | nt | -2% | nt | 5µM*
